A selection: hits, their analogues and other compounds. The true share with any hit is near 4.5%.
GDH-TPI counter-1: inhibits GDH-TPI coupling enzymes, artifact for Mtb FBA screen; GDH-TPI coupled enzyme counterscreen, NADH absorbance; inhibition, % at 4.8 µM; 1.2% of 360,000 active; AID 588335; in the data active = inhibition above about 30%;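 note: 0% = DMSO wells and 100% = wells lacking the enzyme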
PfHsp40 rescue: rescue of PfHsp40-mediated yeast toxicity; S. cerevisiae expressing PfHsp40, growth rescue, ATP luminescence; growth rescue, % at 12.5 µM; 0.68% of 340,000 active; AID 504582; in the data active = growth rescue above about 28%, passing the limit was not always enough;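 note: yeast W303a lacking pdr1 and pdr3 grown in galactose medium; growth measured after three days at 30 °C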
BJeLR viability: BJeLR cell viability loss | BJeLR (HRASV12) viability, CellTiter-Glo ATP luminescence, 48 h | inhibition, % (no concentration beside the values) | 0.17% of 300,000 active; in the data active = inhibition above about 50%
FBA Mtb inh: inhibitors of M. tuberculosis fructose-bisphosphate aldolase; P9WQA3; purified M. tuberculosis FBA, fluorescence read-out; inhibition, % at 1 µM; 2.3% of 360,000 active; AID 588726;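 note: 0% = vehicle and 100% = reference inhibitor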
Target sequence (P9WQA3 whole entry, looked up): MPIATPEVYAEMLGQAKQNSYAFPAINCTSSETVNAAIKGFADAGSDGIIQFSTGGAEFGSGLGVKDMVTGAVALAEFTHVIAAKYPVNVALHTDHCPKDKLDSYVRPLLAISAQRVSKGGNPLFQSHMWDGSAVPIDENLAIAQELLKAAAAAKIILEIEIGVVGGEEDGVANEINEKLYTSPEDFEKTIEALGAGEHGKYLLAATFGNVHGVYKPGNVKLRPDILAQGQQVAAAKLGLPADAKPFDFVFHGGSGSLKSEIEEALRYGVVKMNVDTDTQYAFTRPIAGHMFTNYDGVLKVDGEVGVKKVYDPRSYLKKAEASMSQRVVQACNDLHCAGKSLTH
PrP UTR inh: suppresses PrP 5' UTR mRNA reporter expression. 0.35% of 340,000 active. inhibition, % (no concentration beside the values). cell-based PrP 5' UTR mRNA reporter, plate reader; in the data active = inhibition above about 52%; note: 0 = median of the neutral control wells
PrPC TRFRET: inhibitors of human cell surface prion protein PrPC; 0.43% of 370,000 active; AID 720596; P04156; TR-FRET read-out; inhibition, % at 13.8 µM; in the data active = inhibition above about 24%; note: 0% = median of the test wells and 100% = reference compound wells
Mtb FBA confirm: Mtb FBA inhibition, confirmed; shares compounds with FBA Mtb inh; purified M. tuberculosis FBA, fluorescence read-out; inhibition, % at 1 µM; 78% of 5,600 active; AID 651616;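 note: 0% = vehicle wells and 100% = reference inhibitor wells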
GDH-TPI counter-2: GDH-TPI inhibition counter-screen for FBA inhibitors; inhibition, % at 1 µM; shares compounds with FBA Mtb inh; GDH-TPI coupled enzyme counterscreen, fluorescence; 81% of 5,600 active; in the data active = inhibition above about 10%
GDH-TPI DR: counter-screen for M. tuberculosis FBA inhibitors: GDH-TPI dose response; GDH-TPI coupled enzyme assay, fluorescence, artifact counterscreen; 79% of 170 active; IC50, µM; shares compounds with FBA Mtb inh; call rule not given here
* hit, by the source's call; u = inconclusive; x = not tested or not shown; + = active, no number. Cut-off read from the data, not from the text of the source, unless noted: active = inhibition above about 27%; inactive = the rest.

SMILES	GDH-TPI counter-1	PfHsp40 rescue	BJeLR viability	FBA Mtb inh	PrP UTR inh	PrPC TRFRET	Mtb FBA confirm	GDH-TPI counter-2	others
COC(=O)CN(c1ccccc1F)S(=O)(=O)c1ccccc1	-10.6	0.0	-12.3	0.2	-22.2	9.6	x	x
COc1ccc(C2CC(c3cccc(Br)c3)=NN2c2ccc(S(N)(=O)=O)cc2)cc1 (stereo not given)	14.6	-0.2	x	102.1*	-3.5	1.2	42.2*	30.9*
CCOC(=O)c1cc(-c2cc3ccccc3o2)nc2c1c(=O)[nH]c(=O)n2CCOC	4.8	1.1	-3.1	45.8*	-15.8	-6.5	2.2	1.4
COc1ccccc1C=NNC(=O)CSc1nc2ccccc2n1Cc1ccc(Cl)cc1	x	x	x	x	x	-8.2	x	x
COc1ccc2cc(C(=O)NCc3ccco3)c(=Nc3ccc(C(=O)O)cc3)oc2c1	24.9	-2.3	-7.2	14.1	-36.0	-9.7	x	x
CCCCCC(=O)NC1CCCCN(Cc2ccc(Cl)cc2)C1=O (stereo not given)	x	x	x	x	x	-1.5	x	x
CCCCN(C)C(=O)c1cc2cc3cc(OC)ccc3nc2o1	9.3	1.1	-9.5	73.7*	-32.3	-18.9	166.4*	126.6*
COc1ccc2nc(C)cc(C(=O)O)c2c1	9.6	-0.9	0.9	78.7*	-23.1	-2.6	11.4	-7.0	GDH-TPI DR=2.33*
CN1CCN(CCNC(=O)c2ccc3nc(-c4ccc(F)cc4)c(-c4ccc(F)cc4)nc3c2)CC1	6.1	1.4	4.1	57.8*	-27.2	-32.5	18.7	6.3	GDH-TPI DR=3.36*
CN(C)CCN(Cc1cc2cc3c(cc2[nH]c1=O)OCO3)C(=S)NCc1ccco1	25.2	-0.6	3.4	32.4*	-31.3	-1.2	77.1*	52.3*
C/C(=N\NC(=O)c1ccc(NS(=O)(=O)c2cccs2)cc1)c1cccs1	22.4	-1.4	-4.1	0.3	-20.3	-5.8	x	x
O=C(NCCc1nc2ccccc2[nH]1)c1cccc(Br)c1	6.7	-0.6	-4.0	-0.4	-13.4	-0.3	x	x
CCc1cc2c(=O)c(-c3nc4ccccc4n3C)c(C(C)C)oc2c(CN2CCN(C)CC2)c1O	0.6	-1.2	11.3	16.9	-36.1	-3.3	x	x
CCC(=O)NCCCNc1nc2c(C)cccc2cc1C#N	-3.2	-0.7	-1.7	37.7*	-30.1	5.7	142.3*	102.3*
N=c1c(C(=O)NC2CCCCC2)cc2c(=O)n3ccccc3nc2n1Cc1ccco1	4.5	-0.4	1.8	36.0*	-20.8	-22.9	12.3	-1.4	GDH-TPI DR=>10
CC(C)C(=O)N1CC[C@H]2[C@H](CCCN2Cc2ccc(F)cc2)C1	x	x	x	x	x	-12.8	x	x
Cc1ccc(N2N=C(c3ccc(F)cc3)CC2c2ccco2)cc1 (stereo not given)	9.9	-0.5	1.4	62.1*	-6.4	3.5	111.8*	96.3*
Cc1cc(OCC(=O)NCC2CCC(C(=O)O)CC2)c2c(C)cc(=O)oc2c1 (stereo not given)	9.8	-0.1	-2.3	21.4	1.6	-3.6	x	x
CCC(C)(C)c1ccc(OCCCC[n+]2cccc(C)c2)c(C(C)(C)CC)c1	1.2	-0.2	3.4	-0.9	-12.9	20.7	x	x
C[C@@H]1/C=C/CC(=O)N[C@H](c2cccc(Br)c2)[C@H](C)/C=C/CC(=O)N[C@@H]1c1cccc(Br)c1	x	x	x	x	x	-1.4	x	x
CCCCCCNC(=O)Cc1ccc(Br)cc1	0.0	2.7	-4.2	-0.7	-12.4	12.4	x	x
CC(C)CNC(=O)OCc1cn(Cc2ccccc2Cl)nn1	x	x	x	x	x	0.4	x	x
O=C(Nc1ccc(-c2nc3cccnc3s2)cc1)c1ccco1	27.9	0.9	18.6	28.8*	0.7	2.6	10.5	-2.2	GDH-TPI DR=3.15*
CCN(CC)c1ccc(-c2nn3c(-c4ccccc4OC)nnc3s2)cc1	23.7	-0.4	23.2	30.8*	51.9	x	51.9*	31.1*
O=c1c(-c2nnc(SCc3ccc(Cl)cc3Cl)o2)cccn1Cc1ccccc1	20.4	7.2	6.9	52.4*	8.0	-5.8	42.8*	22.7*
SMILES	GDH-TPI counter-1	PfHsp40 rescue	BJeLR viability	FBA Mtb inh	PrP UTR inh	PrPC TRFRET	Mtb FBA confirm	GDH-TPI counter-2	others
CC1(C(=O)NS(=O)(=O)c2cccc(C#N)c2)CCN1C(=O)CCc1ccccc1 (stereo not given)	-12.4	x	x	0.0	x	5.8	x	x
CCOc1cc(S(=O)(=O)NCc2ccco2)c(OCC)cc1-n1cnnn1	7.8	-1.4	-1.3	30.1*	10.5	1.2	63.0*	45.3*
COc1ccc2sc(-c3ccc(N(C)C)cc3)c(C#Cc3cncn3C)c2c1	10.8	u	x	107.7*	-1.3	-5.5	126.7*	102.1*
CCOC(=O)C1CCCN(C(=O)c2ccc3nc(-c4ccccc4)c(-c4ccccc4)nc3c2)C1 (stereo not given)	29.3	-1.3	5.7	36.2*	9.3	-9.8	4.3	5.6
COc1ccc(C2C3=C(CC(C)(C)CC3=O)Nc3nc(C)nn32)cc1OC (stereo not given)	11.8	x	-14.2	35.6*	x	1.5	+	+
CN(Cc1ccccc1)S(=O)(=O)c1cccc(C(=O)OCc2ccccc2)c1	x	x	x	x	x	2.8	x	x
Cn1nc(-c2ccc(Cl)cc2)c2cc(C(=O)NCCCN3CCCC3)sc21	13.0	-0.5	45.6	35.2*	3.8	2.2	80.8*	70.7*
COc1ccc2oc(C(=O)OCC(=O)Nc3ccc(NC(C)=O)cc3)c(C)c2c1	8.0	0.5	-4.1	27.4*	-9.3	-0.2	93.9*	79.7*
O=C(O)CCCC(=O)Nc1nc2n(n1)C(c1ccc(F)cc1)CC(c1ccc(Cl)cc1)N2 (stereo not given)	2.1	-0.9	3.0	9.6	-11.8	7.2	x	x
O=C(Nc1ccc2oc(-c3cccnc3)nc2c1)c1ccco1	3.8	5.2	-13.5	29.4*	-48.2	1.8	-2.2	-6.3
CCC(=O)N1CCc2cc(Br)c(S(=O)(=O)N3CCCC(C(=O)NC(C)(C)C)C3)cc21 (stereo not given)	x	x	x	x	x	-3.7	x	x
COc1ccccc1CN[C@@H]1CC[C@@]23CCCN2C(=O)CCC[C@H]3C1	x	x	x	x	x	-1.2	x	x
CN(C(=O)C(C)(C)C)[C@H]1C[C@H]2c3[nH]c4ccccc4c3CCN2C(=O)[C@H]1CO	21.3	x	x	79.2*	x	-5.8	+	+
CC(C)=NNc1nc(-c2ccccc2)cs1	1.9	0.5	8.8	-0.2	-7.6	-0.8	x	x
CC(C)CNC(=S)N(CCN(C)C)Cc1cc2cc3c(cc2[nH]c1=O)OCCO3	15.4	12.7	-6.5	27.4*	-40.6	-0.5	44.7*	38.6*
CC(C)CNC(=S)N(CCCO)Cc1cc2cc3c(cc2[nH]c1=O)OCO3	21.4	0.4	-3.1	33.3*	-26.6	-1.4	148.2*	97.8*
CNC(=O)c1cc2c(-c3ccccc3)nn(C)c2s1	6.7	-0.6	-7.3	72.8*	-6.0	-0.6	102.3*	79.7*
CCc1cc(=O)n2[nH]c(-c3ccccc3)c(-c3ccccc3)c2n1	11.6	0.3	1.5	33.9*	-0.4	-3.8	149.9*	111.0*

Screening data (PubChem)
